In all, about 63,000 compounds went through this assay and about 1,100 (1.7%) were called active. This is one part of a sample in which actives are shown more often than they occur. Measured potencies and affinities stand elsewhere. Unmarked numbers belong to inactive results. Rule as the data show it: active = cytotoxicity above about 50%; inactive = the rest.

This experiment can be described thus: HPDE-C7 pancreatic duct cell viability loss – fluorescence, HTS (AID 430).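 Also: cells exposed to compound for 48 hours before viability readout; 0% = vehicle and 100% = reference cytotoxic drug.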 As to conditions: HPDE-C7 pancreatic duct cells viability, at 10 µM, hits give high values.
With `CCOC(=O)N1CCN(C(=O)CSc2nnc(Cc3cccn3C)n2CCc2ccccc2)CC1`, the cytotoxicity was -10.2%. In the case of `Nc1nonc1C(=O)NCCNC(=O)c1ccccc1F` it was -4.8%. In the case of `O=C(NCc1ccc(F)cc1)c1ccc(CS(=O)(=O)Cc2ccccc2F)o1` it was -13.3%. In the case of `CC(C)N1C(=O)CCC1C(=O)NC1CCCC1` (centres undefined) it was -3.8%; in that of `Cc1nnc(SCc2ccccc2Cl)n1CC1CCCO1` (centres undefined), -11.9%; in that of `CC(c1ccccc1)N1CNc2c(c(=O)n(C)c(=O)n2C)C1` (centres undefined), -8.9%.

As for `CCN(CC)C(=O)CSC1=Nc2ccccc2C2=NC(Cc3c[nH]c4ccccc34)C(=O)N12` (centres undefined), the cytotoxicity was -6.1%. On to `CCSc1nnc(NC(=O)c2cc3c(s2)CCCC3)s1`, for which the cytotoxicity was 7.4%. In the case of `CCCCOC(=O)CSc1nc(N)c(C#N)c(-c2ccc(OC)cc2)c1C#N` it was -16%. In the case of `COc1cccc(Cn2c(-c3nonc3N)nc3ccccc32)c1`, the cytotoxicity is 53.8% (active). Then `CCOc1cc(S(=O)(=O)n2c(C)nc3ccccc32)ccc1F`, with 2.2%; and `Cn1cc(C(=O)NC2CCCCC2)c(=O)c2cc(S(=O)(=O)N3CCCC3)ccc21`, with 6.5%. With `COc1ccc(C(O)CNc2ccc(C)cc2)cc1` (centres undefined), the cytotoxicity was -2.1%. For `COc1ccccc1C(=O)Nc1ccc2c(c1)nc(CCNC(C)=O)n2C`, the cytotoxicity is -7.3%.

`Cc1cccn2c(=O)c3cc(C#N)c(=N)n(CCN4CCOCC4)c3nc12`: the cytotoxicity was 5%. On to `COc1ccc(CCN2CC(C#N)=C3c4cc(OC)c(OC)cc4CCN3C2)cc1OC`, for which the cytotoxicity was -1.5%.

As for `O=C(Nc1cccc(Cl)c1)N1CCN(Cc2ccccc2)CC1`, the cytotoxicity was 17.3%. In the case of `CCC(C)Nc1nc(-c2cccc(OC)c2O)nc2ccccc12` (centres undefined) it was 107% (active). `COc1ccc(C(=O)c2coc3ccc(O)c(CN4CCCCC4)c23)cc1`: the cytotoxicity is 14.9%. With `Cc1csc(SCC(=O)Nc2c(C)n(C)n(-c3ccccc3)c2=O)n1`, the cytotoxicity was 3.8%. In the case of `COc1ccc(CCNC(=O)c2cc3ccccn3n2)c(OC)c1OC` it was -7%. In the case of `CCOC(=O)c1sc(Nc2nc3c(OC)cccc3s2)nc1C` it was 63.9% (active). In the case of `O=C(CCN1c2ccccc2Sc2ccccc21)OCc1nnc(-c2ccccc2)o1` it was 5.5%; in that of `COc1cc(-c2nnc3n2N=C(c2ccccc2)CS3)cc(OC)c1OC`, 57.4% (active).

As to `C1CCN(c2nc(N3CCCCC3)nc(N3CCNCC3)n2)CC1`, the cytotoxicity was 2.9%. Then `Cn1c(N)c(C(=O)COC(=O)C2(c3ccccc3F)CCCC2)c(=O)n(C)c1=O`, with -7%; and `CC(=O)c1ncnn1CC(=O)c1ccc(Cl)cc1Cl`, with 13.6%.

Take `COc1ccc(C(c2nnnn2CCc2ccccc2)N2CCN(C3CCCC3)CC2)cc1` (centres undefined): the cytotoxicity is -6.9%.

Regarding `OCCN1CCN(c2ncnc3c2sc2nc(N4CCOCC4)c4c(c23)CCC4)CC1`, the cytotoxicity was 35.6%. Then `O=C(Cc1cccs1)Nc1ccc(NC(=O)c2ccco2)cc1`, with -14.5%. In the case of `Cc1ccc(C(=O)N2CCN(c3cccc(Cl)c3)CC2)cc1C` it was 36.8%. In the case of `Cc1nnc(NC(=O)c2ccc(S(=O)(=O)N3CCCCCC3)cc2)o1` it was 7.5%; in that of `CCN1C(=O)c2cccc3c(S(=O)(=O)Nc4ncccc4C)ccc1c23`, 23.7%; in that of `COc1ccc(C(N)=O)cc1N`, -18.1%. For the compound `O=C(COc1cccc(-n2cnnn2)c1)N1CCOCC1`, the cytotoxicity was 18.5%. Then `c1ccc2c(c1)oc1c(NCCN3CCOCC3)ncnc12`, with 6.2%. In the case of `CCOC(=O)c1sc(NC(=O)CSc2nc3c(cc2C#N)CCC3)c(C#N)c1C` it was 4.5%. Then `COC(=O)C1=C(C)NC(C)=C(C(=O)OC)C1c1cc2cc(C)ccc2[nH]c1=O`, with 2.9%.

As to `OCCN(CC(O)Cn1ccc2ccccc21)CC(O)Cn1ccc2ccccc21` (centres undefined), the cytotoxicity is -4.1%. Then `Cc1cc(=O)oc2c(N)c(O)ccc12`, with 3.2%; and `COc1ccc(-n2c(N)c(C(=O)NCc3ccco3)c3nc4ccccc4nc32)c(OC)c1`, with 14.2%; and `O=C(c1cccn2c(=O)c3ccc(Cl)cc3nc12)N1CCN(Cc2ccc3c(c2)OCO3)CC1`, with -0.1%. In the case of `O=C(c1ccccc1)N1CCCOC1c1ccccc1` (centres undefined) it was 2.4%; in that of `Cc1cc(=O)c2cc(Cl)ccc2[nH]1`, -15%. In the case of `COc1cccc(-c2nnc3sc(-c4ccco4)nn23)c1`, the cytotoxicity is 58% (active).

For the compound `CCCc1cc(N2CCCC(C(=O)Nc3cc(Cl)ccc3OC)C2)n2ncnc2n1` (centres undefined), the cytotoxicity is -9.9%.

As for `Cc1ccc(S(=O)(=O)NC2OC(=O)C(Cl)=C2Cl)cc1` (centres undefined), the cytotoxicity is 11.4%. In the case of `CCOC(=O)CSc1nc(N)cc(=O)[nH]1` it was -12%. Regarding `O=C(c1coc(=O)c(Br)c1)N1CCOCC1`, the cytotoxicity is -0.3%. Then `c1coc(CNc2nc3sc4c(c3c3ncnn23)CCCC4)c1`, with -5.5%; and `COc1cc(-c2nnc(COc3ccc4cc(Br)ccc4c3)o2)cc(OC)c1OC`, with 78.6% (active); and `Cc1ccc(S(=O)(=O)C(C#N)c2nc3ccccc3nc2N2CCCC2)cc1` (centres undefined), with 23.3%.

As to `CCOC(=O)c1sc(NC(=O)CSc2n[nH]c(-c3ccccc3)n2)c(C#N)c1C`, the cytotoxicity was 4.4%.

As to `CSc1nc(N)nc(SCC(=O)c2ccc(C)cc2)c1C#N`, the cytotoxicity is 3.8%. As for `CCCSc1nnc2n(C)c(=O)c3c4c(sc3n12)CCC4`, the cytotoxicity was 4.3%. With `O=C1C2C3C=CC(C3)C2C(=O)N1c1n[nH]c(CCc2ccccc2)n1` (centres undefined), the cytotoxicity was 0.1%. In the case of `O=C(c1cc(-c2ccccc2)nc2ccccc12)N1CCN(c2ccccn2)CC1`, the cytotoxicity is 17.1%.

Regarding `COc1ccc(OC)c(NC(=O)CSC2=C(C#N)C(c3ccco3)C3=C(CCCC3=O)N2)c1` (centres undefined), the cytotoxicity is -1.5%.

For the compound `COc1cccc(N2CCN(C(=O)c3[nH]c(C)c(C(C)=O)c3C)CC2)c1`, the cytotoxicity is 53.6% (active). Regarding `CCCn1c(SCC(=O)Nc2cccc(C)n2)nnc1-c1ccco1`, the cytotoxicity was -2%. Then `Cc1cc(C)n2nc(SCC(=O)NCc3ccco3)nc2n1`, with -20.4%; and `CC(=O)NC(C)C12CC3CC(CC(C(=O)O)(C3)C1)C2` (centres undefined), with -6.6%; and `COC(=O)C1=C(C)NC(C)=C(C(=O)OC)C1c1ccc(OC(=O)c2ccco2)cc1`, with -0.4%. Then `CCSc1nnc(NC(=O)CSc2nnc(Cc3cccn3C)n2-c2ccc(C)cc2)s1`, with 39.6%; and `Cc1cccc(Nc2nc(NC(C)C)nc(Oc3ccc(=O)n(C)n3)n2)c1`, with -11.3%; and `CC(=O)N1CCc2cc(S(=O)(=O)CCC(=O)N3CCN(C(=O)c4ccco4)CC3)ccc21`, with 1.6%. In the case of `O=C(CSc1n[nH]c(-c2ccccc2)n1)c1ccc(O)c(O)c1` it was -0.1%. In the case of `O=C(CSc1nnc(-c2ccccc2)o1)n1c2c(c3ccccc31)CCCC2`, the cytotoxicity was 53.3% (active). For the compound `O=C(CC1Oc2ccccc2NC1=O)NCCCN1CCN(C2CCCCC2)CC1` (centres undefined), the cytotoxicity was 2.6%. In the case of `CC1(C)CC(=O)C=C(Nc2ccccc2F)C1` it was 1.2%. Then `CCOC(=O)/C=C(\C)Sc1cc(=O)oc2ccccc12`, with 78.4% (active); and `CCOc1ccc(-c2cc(C(=O)N3CCN(c4ccccn4)CC3)c3ccccc3n2)cc1`, with 56.9% (active); and `COc1cccc(C2=CC(c3cccc(OC)c3OC(F)F)n3nnnc3N2)c1` (centres undefined), with -21.2%. In the case of `CCC(=O)Nc1nonc1-c1nc2ccccc2n1N(C(=O)CC)C(=O)CC` it was 54.2% (active); in that of `O=C(NCCCN1CCOCC1)c1c(F)cccc1F`, 18.7%. In the case of `CCOC(=O)CC(=O)CSc1nc(N)c(C#N)c(-c2ccc(F)cc2)c1C#N`, the cytotoxicity is 5.6%. In the case of `Cc1csc(NC(=O)c2c(O)c3cccc4c3n(c2=O)CCC4)n1` it was -11.1%. In the case of `O=C(CCNC(=O)Cn1ccc2ccccc2c1=O)NCCCN1CCN(c2ccccc2F)CC1` it was -10.7%; in that of `CCc1cc(=O)oc2cc(OC(C)C(=O)O)c(Cl)cc12` (centres undefined), 1.5%; in that of `Cc1cc(Cl)c(S(=O)(=O)NCc2ccncc2)cc1OCC(N)=O`, 5.1%. Then `Cc1ccc(S(=O)(=O)C(C#N)c2nc3ccccc3nc2N2CC(C)OC(C)C2)cc1C` (centres undefined), with 50% (active). In the case of `CCCCn1c(-c2nonc2NC(=O)c2ccccc2Cl)nc2ccccc21`, the cytotoxicity was 69.4% (active). For `Cc1ccc(C(=O)CSC2=C(C#N)C(c3ccco3)C3=C(CC(C)(C)CC3=O)N2)cc1` (centres undefined), the cytotoxicity was 7.1%. Turning to `CCOC(=O)c1c(C2COc3ccccc3O2)csc1N` (centres undefined), the cytotoxicity is -2.8%.

On to `COc1cc(-c2ccc(NC(=O)CN3CCCCC3)c(OC)c2)ccc1NC(=O)CN1CCCCC1`, for which the cytotoxicity was -11.3%. Then `Cc1cc2n(n1)C(c1ccccc1Cl)Nc1ccccc1-2` (centres undefined), with 9.5%; and `N#CCSc1n[nH]c2nc3c(c(=O)n12)C1(CCCC1)Cc1ccccc1-3`, with 54.9% (active); and `CCCc1ccc(Oc2cn[nH]c2-c2ccc(O)c(C)c2O)cc1`, with 103% (active). In the case of `COc1ccc(-c2nnc(SCC(=O)NC(C)c3ccccc3)o2)cc1OC` (centres undefined), the cytotoxicity was -26.2%. In the case of `c1ccc(CSc2nnc(-c3c[nH]c4ccccc34)o2)cc1` it was -3.6%. Turning to `C=CCOc1nc2c(c(=O)n(C)c(=O)n2C)n1Cc1ccc(Cl)cc1`, the cytotoxicity was 59.6% (active). In the case of `Nc1nnnn1/N=C/c1cccc(Oc2ccccc2)c1` it was -9.6%; in that of `CCOc1ccccc1NC(=O)Cn1nnc(C(=O)Nc2ccccc2Cl)c1N`, 8.3%. In the case of `O=C(Cn1c(CO)nc2ccccc21)Nc1cc(C(F)(F)F)ccc1N1CCOCC1` it was 5.6%.
